Among all 360,000 compounds or so, about 2,400 (0.67%) were called active. Only a selection was taken, and actives are over-represented in it overall. A number with no mark means an inactive call.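 Rule for the calls: active = compounds whose normalised, plate-corrected inhibition of enzyme fluorescence in the single-dose primary screen is 50% or more; inactive = the rest.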

In this assay the target is Fatty acid synthase (Homo sapiens) (UniProt P49327). The assay is described as follows: FAS thioesterase domain inhibitors, primary screen, biochemical, fluorescence intensity, uHTS (AID 602261).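 Note: 0% = DMSO with enzyme and 100% = substrate without enzyme.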 The note with it: recombinant FAS-TE, OMFH fluorogenic substrate, fluorescence endpoint; at 15 µM; active compounds read high.
Chain of Fatty acid synthase (Homo sapiens) (P49327 whole entry, looked up, the tested form may be a part): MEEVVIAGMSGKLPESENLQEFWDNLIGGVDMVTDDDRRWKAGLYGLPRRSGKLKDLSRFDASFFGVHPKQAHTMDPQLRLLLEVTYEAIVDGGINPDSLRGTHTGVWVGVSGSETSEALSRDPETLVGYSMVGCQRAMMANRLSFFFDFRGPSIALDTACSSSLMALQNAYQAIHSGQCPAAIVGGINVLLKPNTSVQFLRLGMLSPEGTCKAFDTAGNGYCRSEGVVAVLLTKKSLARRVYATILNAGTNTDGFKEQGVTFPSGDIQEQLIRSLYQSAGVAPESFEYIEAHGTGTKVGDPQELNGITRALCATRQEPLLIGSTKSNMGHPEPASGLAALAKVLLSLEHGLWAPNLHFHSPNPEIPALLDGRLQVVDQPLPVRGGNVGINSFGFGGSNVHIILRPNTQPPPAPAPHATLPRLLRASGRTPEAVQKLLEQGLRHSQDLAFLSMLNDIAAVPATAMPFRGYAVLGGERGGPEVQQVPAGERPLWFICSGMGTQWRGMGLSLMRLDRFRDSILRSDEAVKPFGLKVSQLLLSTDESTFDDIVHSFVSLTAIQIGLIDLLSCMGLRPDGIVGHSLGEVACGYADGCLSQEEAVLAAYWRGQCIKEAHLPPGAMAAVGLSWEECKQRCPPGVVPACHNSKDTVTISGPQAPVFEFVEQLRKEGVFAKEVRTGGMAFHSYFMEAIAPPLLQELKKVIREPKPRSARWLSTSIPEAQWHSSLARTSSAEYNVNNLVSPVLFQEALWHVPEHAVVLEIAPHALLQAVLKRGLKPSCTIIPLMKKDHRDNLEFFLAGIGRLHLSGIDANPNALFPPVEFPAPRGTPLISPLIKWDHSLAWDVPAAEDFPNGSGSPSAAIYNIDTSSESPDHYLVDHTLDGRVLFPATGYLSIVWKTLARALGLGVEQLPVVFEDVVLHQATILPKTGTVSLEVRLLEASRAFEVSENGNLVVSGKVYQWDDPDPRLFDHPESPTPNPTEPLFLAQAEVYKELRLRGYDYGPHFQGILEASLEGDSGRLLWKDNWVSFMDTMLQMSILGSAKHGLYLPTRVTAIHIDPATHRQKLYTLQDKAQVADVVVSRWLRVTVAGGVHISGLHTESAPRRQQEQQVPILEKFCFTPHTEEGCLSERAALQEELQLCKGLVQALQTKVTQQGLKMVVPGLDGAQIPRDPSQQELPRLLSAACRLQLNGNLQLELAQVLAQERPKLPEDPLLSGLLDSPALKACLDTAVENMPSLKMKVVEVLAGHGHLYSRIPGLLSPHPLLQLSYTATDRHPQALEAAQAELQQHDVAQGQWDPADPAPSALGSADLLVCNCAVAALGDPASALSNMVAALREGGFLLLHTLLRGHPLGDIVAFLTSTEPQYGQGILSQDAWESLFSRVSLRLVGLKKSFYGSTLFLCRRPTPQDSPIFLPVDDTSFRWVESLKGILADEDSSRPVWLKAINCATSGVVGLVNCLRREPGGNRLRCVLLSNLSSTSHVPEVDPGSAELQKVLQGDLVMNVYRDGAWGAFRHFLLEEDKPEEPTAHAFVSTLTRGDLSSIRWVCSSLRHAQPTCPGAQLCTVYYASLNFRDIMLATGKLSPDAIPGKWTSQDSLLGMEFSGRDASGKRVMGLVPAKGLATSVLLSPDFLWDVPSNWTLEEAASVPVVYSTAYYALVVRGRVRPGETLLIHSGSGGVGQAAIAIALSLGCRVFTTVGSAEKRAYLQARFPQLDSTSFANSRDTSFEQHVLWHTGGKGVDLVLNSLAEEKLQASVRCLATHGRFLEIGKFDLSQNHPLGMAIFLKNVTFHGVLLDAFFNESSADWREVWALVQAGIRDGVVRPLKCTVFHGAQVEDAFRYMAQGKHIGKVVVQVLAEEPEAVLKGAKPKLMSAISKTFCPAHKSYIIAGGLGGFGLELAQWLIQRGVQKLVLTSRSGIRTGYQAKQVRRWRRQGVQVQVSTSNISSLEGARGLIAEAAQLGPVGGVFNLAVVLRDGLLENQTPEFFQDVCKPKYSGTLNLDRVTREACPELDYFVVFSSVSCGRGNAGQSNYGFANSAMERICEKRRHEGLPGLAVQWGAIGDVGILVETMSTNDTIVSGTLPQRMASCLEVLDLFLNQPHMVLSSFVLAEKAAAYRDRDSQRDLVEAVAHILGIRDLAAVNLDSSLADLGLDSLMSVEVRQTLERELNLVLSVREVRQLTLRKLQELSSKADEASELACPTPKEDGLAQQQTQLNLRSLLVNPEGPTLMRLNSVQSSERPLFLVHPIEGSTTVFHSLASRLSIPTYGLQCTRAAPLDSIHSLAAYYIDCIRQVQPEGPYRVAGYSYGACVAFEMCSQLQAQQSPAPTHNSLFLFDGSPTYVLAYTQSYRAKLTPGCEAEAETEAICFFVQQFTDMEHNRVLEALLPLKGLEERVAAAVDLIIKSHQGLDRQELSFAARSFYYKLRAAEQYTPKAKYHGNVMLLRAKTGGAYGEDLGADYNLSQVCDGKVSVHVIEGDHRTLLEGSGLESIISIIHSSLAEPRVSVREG
In the case of `CCCCNC(=O)CCn1c(=O)c2ccccc2n(Cc2cc(C)ccc2C)c1=O`, the inhibition was -13.3%.

Turning to `O=C1NC(Cc2ccccc2)c2nc3ccc(Br)cc3c(=O)n2-c2cc3ccccc3cc21` (centres undefined), the inhibition is 84.7% (active).

For the compound `CCOCCOC(=O)C1=C(C)NC(=O)NC1c1ccc2c(c1)OCO2` (centres undefined), the inhibition was -6.1%.

For `COC(=O)c1cc(Oc2ccc(S(=O)(=O)N3CCOCC3)cc2[N+](=O)[O-])cc(C(=O)OC)c1`, the inhibition is 38.3%.

Regarding `O=C(NC1CCCCC1)C1CC(=O)N(CCc2ccccc2)C1` (centres undefined), the inhibition was -6.1%.

As to `Cc1ccc(S(=O)(=O)Nc2ccc3c(c2)C(=O)N([C@H](C)CO)C[C@@H](C)[C@@H](CN(C)C(=O)Nc2cccc4ccccc24)O3)cc1`, the inhibition was -2.7%.

For the compound `COc1ccc(Cl)cc1NS(=O)(=O)c1cccc(C(=O)NCC2CCCO2)c1` (centres undefined), the inhibition was -3.9%.

For the compound `Cc1csc(SCC(=O)N(c2ccccc2)C(C)C)n1`, the inhibition is -7.2%.

With `CCN1C(=O)[C@H]2[C@@H](c3ccc(C)cc3)N3C(=O)N(c4cccc(Br)c4)C(=O)[C@@]3(CC)[C@H]2C1=O`, the inhibition was -1.3%.

In the case of `Cc1ccc(CNC(=O)C2CC(c3ccccc3[N+](=O)[O-])=NO2)o1` (centres undefined), the inhibition is -5.1%.

For `Cc1ccc(NC(=O)N2CCC(O)(c3cccnc3)CC2)cc1`, the inhibition was -3.3%.

As to `COc1ccc(CN2C(CC(=O)Nc3cccnc3)c3ccc(C(F)(F)F)cc3S2(=O)=O)cc1` (centres undefined), the inhibition was 14.3%.

`O=C(Nc1ccc(N2C(=O)c3cccc4cccc(c34)C2=O)cc1)c1ccc(N2CCCCC2)c([N+](=O)[O-])c1`: the inhibition was 56.4% (active).

On to `CC1(C)CC(=O)c2c(n(S(=O)(=O)c3ccccc3)c3ccc(NS(=O)(=O)c4ccccc4)cc23)C1`, for which the inhibition is 79.6% (active).

As to `Cc1ccnc(NC(=O)c2ccc(Cl)c([N+](=O)[O-])c2)c1`, the inhibition is 23.1%.

Consider `CC(C)c1ccc2c(c1)c(SC(C)(C)C)c(CC(C)(C)C(=O)O)n2Cc1ccc(Cl)cc1`, for which the inhibition is 80.4% (active).

In the case of `CN(C)c1ccc(/C=C/C(=O)c2ccc(C(C)(C)C)cc2)cc1[N+](=O)[O-]`, the inhibition is 74.2% (active).

For the compound `Cc1cccc(OCC(=O)OCC(=O)Nc2ccc(Cl)cn2)c1`, the inhibition was -6.1%.

For `Cn1cc(S(=O)(=O)N2CCC(Cc3ccccc3)CC2)c(=O)n(C)c1=O`, the inhibition is -7.6%.

With `Nc1ccc(N=Nc2ccccc2Cl)c(N)n1`, the inhibition was 12%.

As for `O=C(Nc1ccc(C(F)(F)F)cc1)c1cccc(-n2cnnn2)c1`, the inhibition was 64.5% (active).

Turning to `COc1ccccc1-c1nc(C(F)(F)F)c(OC)o1`, the inhibition is -1.4%.

In the case of `Oc1c(Br)cc(/C=N/NC(=S)NCC2CCCO2)cc1Br` (centres undefined), the inhibition was -3.3%.

As to `CC(=O)N(Cc1cccs1)C1CCOC(C)(C)C1` (centres undefined), the inhibition was -7.2%.

In the case of `CCc1nc2c(OCc3ccc(Cl)cc3Cl)cccn2c1N(C)C(=O)C(C)C`, the inhibition was 9.4%.

As to `COc1ccc(OC)c(S(=O)(=O)N2CCCC(C(=O)N3CCC(C(N)=O)CC3)C2)c1` (centres undefined), the inhibition is -9.7%.

For the compound `O=C(O)c1ccccc1N=N/C(=N/Nc1cc(S(=O)(=O)O)ccc1O)c1ccccc1`, the inhibition was 3.7%.

Regarding `CC1CCN(c2oc(-c3ccccc3F)nc2C#N)CC1`, the inhibition is 20.3%.

On to `O=C(CCC1CCCCC1)Nc1cc(C(F)(F)F)ccc1N1CCOCC1`, for which the inhibition is 34.3%.

Take `Cc1cc(C)n2nc(CNS(=O)(=O)c3c(F)c(F)c(F)c(F)c3F)nc2n1`: the inhibition is 12.1%.

Take `O=C(C[C@H]1C[C@H](C(=O)N2CCOCC2)[C@@]2(CCC3CCCC3)c3[nH]c4ccc(Cl)cc4c3CCN2C1=O)NCc1ccco1`: the inhibition was 88.8% (active).

Turning to `CCn1c(SCC(=O)Nc2cccc(F)c2)nnc1-c1cc2cc(Br)ccc2o1`, the inhibition is -5.5%.

Consider `Cc1ccc2c(c1)C(O)(CC(=O)c1cccc(-n3cccc3)c1)C(=O)N2` (centres undefined), for which the inhibition was 2.6%.

Consider `Cc1c(Cl)c([N+](=O)[O-])nn1Cc1ccc(C(=O)N/N=C\c2cc(Cl)ccc2O)o1`, for which the inhibition is 36.1%.

Take `CCCCCCSc1ccc([C@@H]2[C@@H]3C(=O)N(CC)C(=O)[C@@H]3[C@]3(C(=O)OC)CCCCN23)cc1OC`: the inhibition was 23.1%.

`CCN(CC)CCNC(=O)c1ccc(NS(=O)(=O)c2ccc3c(c2)OCCO3)cc1`: the inhibition is -4.3%.

With `CCOC(=O)c1nnn2c1nc(N1CCN(c3ccccc3)CC1)c1ccccc12`, the inhibition was 19.9%.

On to `O=C1c2ccccc2S(=O)(=O)c2cc(N3CCN(c4ccccn4)CC3)ccc21`, for which the inhibition is 12.8%.

As to `COCCN1C2=C(COC(C)(C)C2)C(=S)NC1c1ccccc1` (centres undefined), the inhibition is -8.2%.

As to `CN(C)C(CNC(=O)Cc1ccc([N+](=O)[O-])cc1)c1ccccc1` (centres undefined), the inhibition is 3.9%.

For `CC1CN(C(=O)c2cc(COc3c(F)cccc3F)on2)CCN1C` (centres undefined), the inhibition was -5.4%.

Consider `CN1CCN(S(=O)(=O)c2ccc(Nc3ccc(F)cc3)nc2)CC1`, for which the inhibition is -0.3%.

As for `COc1cccc(CNS(=O)(=O)c2cc3c(cc2C)n(C)c(=O)c(=O)n3C)c1`, the inhibition is -4.2%.

With `CCCN1Cc2cccc(C(=O)NCc3ccccc3)c2C1=O`, the inhibition was -0.8%.

Turning to `CCCCCCCCCCCCN1[C@@H](CC(C)=O)c2cc(F)cc(F)c2S1(=O)=O`, the inhibition is 57.7% (active).

Consider `COCCn1c(CN2CCC(Cc3ccccc3)CC2)nc2c1c(=O)n(C)c(=O)n2C`, for which the inhibition is 53.4% (active).

Take `COc1ccc(N2CCN(S(=O)(=O)c3cc(Br)cnc3N)CC2)cc1`: the inhibition was -1.1%.

As to `Cc1sc2nc(-c3ccccc3F)oc(=O)c2c1C`, the inhibition is 54.7% (active).

Consider `COc1ccc(CNC(=O)C2CC(c3ccc(C(F)(F)F)cc3)=NO2)cc1` (centres undefined), for which the inhibition is -1.7%.

Take `Cc1noc(C)c1NC(=O)Nc1cccc2c1O[C@H](CN(C)C(=O)Nc1ccccc1)[C@@H](C)CN([C@H](C)CO)C2=O`: the inhibition was 55.4% (active).

Regarding `Cc1cc(S(=O)(=O)N2CCOCC2)ccc1OCC(=O)N1CCOCC1`, the inhibition is -2.5%.

In the case of `Cc1cccc([C@@H]2[C@@H]3C(=O)N(Cc4ccccc4)C(=O)[C@@H]3[C@]3(Cc4ccc(Cl)cc4)C(=O)N(c4cccc(Cl)c4)C(=O)N23)c1`, the inhibition was 91.3% (active).

Take `CC1c2nc3ccccc3n2C(CC(=O)NCCCN2CCOCC2)C(=O)N1Cc1ccccc1` (centres undefined): the inhibition was -2.2%.

For the compound `COc1ccc(S(=O)(=O)N(CCCN2CCCC2=O)Cc2cc3c(C)ccc(C)c3[nH]c2=O)cc1`, the inhibition was -3%.

Values taken from PubChem BioAssay AID602261 (Sanford-Burnham Center for Chemical Genomics, 2012).
